Data on 5 molecules can be found in PubChem BioAssay.

A short description of assay [1]: anti-His antibody binders, primary screen, artefact control for SMM control protein annotation, biochemical, small-molecule microarray, 635 nm fluorescence (AID 1128).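 Also: score merges feature fluorescence with signal-to-noise for each printed compound spot.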 The conditions noted are these: anti-His Alexa647 antibody binding, higher = more signal.
For assay [2], the system named is Human papillomavirus type 1a E7 protein (residues 1-88). Nature of the assay: HPV1a E7 small-molecule binders, primary screen, biochemical, small-molecule microarray, residues 1-88, 635 nm (AID 1129). The conditions noted are these: small-molecule microarray binding, fluorescence 635 nm; higher = more signal.
In assay [3] the target is Focal adhesion kinase 1 (Homo sapiens) (UniProt Q05397). Nature of the assay: small-molecule microarray binders of FAK, primary screen, biochemical, 635/667 nm fluorescence, BSA, DTT (AID 1130).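 Also: composite of spot emission at 667 nm and signal to noise over triplicate slides.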 The conditions noted are these: PTK2 binding, 635 nm fluorescence, higher = more signal.
Focal adhesion kinase 1 (Homo sapiens), sequence (Q05397 whole entry, looked up): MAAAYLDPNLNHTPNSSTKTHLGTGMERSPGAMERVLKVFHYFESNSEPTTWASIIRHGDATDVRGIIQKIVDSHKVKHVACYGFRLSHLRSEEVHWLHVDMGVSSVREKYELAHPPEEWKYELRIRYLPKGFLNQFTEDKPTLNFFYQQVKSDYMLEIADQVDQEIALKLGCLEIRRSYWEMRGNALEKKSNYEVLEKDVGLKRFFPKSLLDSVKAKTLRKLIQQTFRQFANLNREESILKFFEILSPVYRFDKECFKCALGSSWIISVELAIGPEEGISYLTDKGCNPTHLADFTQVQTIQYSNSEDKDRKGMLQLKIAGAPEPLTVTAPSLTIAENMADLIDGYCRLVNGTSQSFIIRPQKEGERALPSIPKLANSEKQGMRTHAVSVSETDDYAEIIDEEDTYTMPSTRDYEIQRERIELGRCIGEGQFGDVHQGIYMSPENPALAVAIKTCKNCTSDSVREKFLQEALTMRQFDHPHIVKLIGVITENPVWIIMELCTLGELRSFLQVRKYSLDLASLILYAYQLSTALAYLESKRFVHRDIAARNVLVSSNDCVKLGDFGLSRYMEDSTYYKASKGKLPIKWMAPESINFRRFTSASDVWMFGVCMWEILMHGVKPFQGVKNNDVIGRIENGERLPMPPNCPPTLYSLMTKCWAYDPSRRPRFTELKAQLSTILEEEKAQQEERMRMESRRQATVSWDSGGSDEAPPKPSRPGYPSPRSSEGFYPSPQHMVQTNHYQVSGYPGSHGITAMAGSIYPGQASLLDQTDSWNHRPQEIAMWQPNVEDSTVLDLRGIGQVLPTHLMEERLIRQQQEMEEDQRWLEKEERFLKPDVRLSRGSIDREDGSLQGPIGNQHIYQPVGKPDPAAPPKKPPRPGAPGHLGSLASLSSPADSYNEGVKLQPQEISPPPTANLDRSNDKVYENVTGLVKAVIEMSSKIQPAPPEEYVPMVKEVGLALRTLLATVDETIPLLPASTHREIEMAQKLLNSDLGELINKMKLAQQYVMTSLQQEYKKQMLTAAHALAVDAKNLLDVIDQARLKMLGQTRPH
For assay [4], the system named is Fibrinogen (Alexa647-labelled). Nature of the assay: fibrinogen binders on compound microarrays, profiling panel, artefact control for SMM control-protein annotation, biochemical, small-molecule microarray, 635/667 nm fluorescence (AID 1131).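 Also: z-score merges 667 nm fluorescence with per-spot signal-to-noise over triplicate slides.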 The note with it: fibrinogen-A647 binding fluorescence, higher = more signal.
Assay [5] addresses Follistatin (Homo sapiens) (UniProt P19883). Nature of the assay: follistatin binders on small-molecule microarrays, primary screen, biochemical, small-molecule microarray, 635/667 nm fluorescence (AID 1132). The note with it: FST binding, 635 nm fluorescence, higher = more signal.
Assay [6] addresses Fibroblast growth factor 2 (Homo sapiens) (UniProt P09038). Nature of the assay: FGF2 binders on small-molecule microarrays, primary screen, biochemical, small-molecule microarray, 635/667 nm fluorescence (AID 1133). The note with it: small-molecule microarray binding, FGF2, fluorescence 635/667; higher = more signal.
Assay [7] in a line: mitochondrial membrane potential change in A549 cells, profiling panel, cell-based, JC-1 fluorescence, basal, 24 h, 100 nL (AID 1138).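 Also: A549 lung adenocarcinoma cells under basal conditions with no added stimulus; test concentration not given here.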 The conditions noted are these: higher = more signal.
The next assay relates to Lefty1. Kind of assay: Lefty1 binders on small-molecule microarrays, primary screen, biochemical, small-molecule microarray, 635/667 nm fluorescence (AID 1139). The note with it: small-molecule microarray binding, fluorescence 635/667; higher = more signal.
Assay [8] relates to wheat germ agglutinin (Triticum aestivum), Alexa647-labelled. Nature of the assay: wheat germ agglutinin binders on compound microarrays, profiling panel, artefact control for SMM control-protein annotation, biochemical, small-molecule microarray, 635/667 nm fluorescence (AID 1140).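 Also: score merges 667 nm feature emission with signal to noise over triplicate slides.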 The conditions noted are these: WGA-A647 binding, 635 nm fluorescence, higher = more signal.
Assay [9] deals with Luciferin 4-monooxygenase (Photinus pyralis) (UniProt P08659). Kind of assay: firefly luciferase enzyme inhibitors, primary screen, biochemical, luminescence, purified enzyme, 2006 set (AID 1141).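 Also: cell-free assay with purified firefly luciferase at 100 ng per well in PBS; test concentration not given here.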 The note with it: SteadyGlo luminescence, 30 min, higher = more signal, called active from +8 up or from −8 down.
Luciferin 4-monooxygenase (Photinus pyralis), sequence (P08659 whole entry, looked up): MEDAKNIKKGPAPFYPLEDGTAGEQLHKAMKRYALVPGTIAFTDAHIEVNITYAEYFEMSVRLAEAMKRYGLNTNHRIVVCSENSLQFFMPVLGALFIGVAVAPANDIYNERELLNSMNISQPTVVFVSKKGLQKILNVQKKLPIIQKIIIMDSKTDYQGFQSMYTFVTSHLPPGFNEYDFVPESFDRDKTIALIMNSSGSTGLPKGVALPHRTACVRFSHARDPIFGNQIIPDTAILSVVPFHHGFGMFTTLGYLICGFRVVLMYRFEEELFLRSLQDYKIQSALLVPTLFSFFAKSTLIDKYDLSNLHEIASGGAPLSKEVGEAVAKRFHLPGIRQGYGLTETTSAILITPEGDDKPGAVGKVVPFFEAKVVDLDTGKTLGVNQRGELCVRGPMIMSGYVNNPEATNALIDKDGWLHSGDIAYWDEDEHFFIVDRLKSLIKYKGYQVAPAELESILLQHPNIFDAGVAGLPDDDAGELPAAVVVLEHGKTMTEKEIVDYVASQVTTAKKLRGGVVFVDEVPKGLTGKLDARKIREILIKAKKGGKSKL
Assay [10] concerns Wnt5a (protein binding on small-molecule microarray). Kind of assay: Wnt5a binders on small-molecule microarray, primary screen, biophysical, 635/667 nm fluorescence (AID 1142).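 Also: fluorescence read at 667 nm with signal to noise per printed feature.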 The conditions noted are these: 635 nm fluorescence, higher = more signal.
Assay [11] in a line: cell viability in Huh7 cells, primary screen, cytotoxicity control for HCV replication inhibitor project, CellTiter-Glo luminescence, basal, 48 h (AID 1143).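 Also: Huh7 hepatoma cells carrying a hepatitis C replication reporter with no stimulus; test concentration not given here.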 The conditions noted are these: Huh7 HCV replicon, higher = more signal, called active from +8 up or from −8 down. In general terms: In ATP-based viability assays light output follows the ATP content of the culture.
Assay [12] can be described thus: P. aeruginosa biofilm formation inhibitors, primary screen, PAO1 strain, BacTiter-Glo luminescence, LB-PBS (AID 1144). The conditions noted are these: 12 h, higher = more signal.
The nature of assay [13]: CREB reporter modulators without forskolin, primary screen, cell-based, PC12, CRE-LacZ reporter, unstimulated (AID 1145). The conditions noted are these: no forskolin, luminescence, 4.5 h, higher = more signal, called active from +8 up or from −8 down.
Assay [14] can be described thus: CREB reporter modulators under forskolin, primary screen, cell-based, PC12, CRE-LacZ reporter, forskolin-stimulated (AID 1146).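 Also: PC12 cells with 6xCRE LacZ reporter stimulated by forskolin 10 µM; beta-galactosidase reporter signal reflecting CREB driven transcription.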 The note with it: luminescence, 4.5 h, higher = more signal, called active from +8 up or from −8 down.
The target of assay [15] is Streptavidin (Streptomyces avidinii) (UniProt P22629). Kind of assay: streptavidin binders on small-molecule microarray, primary screen, artefact control for SMM compound annotation, biophysical, 635/667 nm fluorescence (AID 1147).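 Also: signal reflects streptavidin binding to arrayed compounds as a control protein.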 The note with it: streptavidin binding, higher = more signal.
Streptavidin (Streptomyces avidinii), sequence (P22629 whole entry, looked up): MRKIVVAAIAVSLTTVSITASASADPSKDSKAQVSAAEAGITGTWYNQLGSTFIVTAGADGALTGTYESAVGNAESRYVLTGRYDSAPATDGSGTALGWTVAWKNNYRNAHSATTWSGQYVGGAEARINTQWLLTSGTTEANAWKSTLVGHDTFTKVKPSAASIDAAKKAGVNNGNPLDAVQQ
A short description of assay [16]: small-molecule binders of probe aInhba, primary screen, biochemical, small-molecule microarray, 635/667 nm fluorescence (AID 1148).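 Also: score merges 667nm spot fluorescence with signal-to-noise for antibody binding to printed compounds.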 The note with it: higher = more signal.
For assay [17], the target named is Torsin-1A (Homo sapiens) (UniProt O14656). Kind of assay: torsin A binders from cell lysate, primary screen, small-molecule microarray, wild-type, 635/667 nm (AID 1149). The note with it: COS7 hTOR1A-WT lysate, 635 nm fluorescence, higher = more signal.
Torsin-1A (Homo sapiens), sequence (O14656 whole entry, looked up): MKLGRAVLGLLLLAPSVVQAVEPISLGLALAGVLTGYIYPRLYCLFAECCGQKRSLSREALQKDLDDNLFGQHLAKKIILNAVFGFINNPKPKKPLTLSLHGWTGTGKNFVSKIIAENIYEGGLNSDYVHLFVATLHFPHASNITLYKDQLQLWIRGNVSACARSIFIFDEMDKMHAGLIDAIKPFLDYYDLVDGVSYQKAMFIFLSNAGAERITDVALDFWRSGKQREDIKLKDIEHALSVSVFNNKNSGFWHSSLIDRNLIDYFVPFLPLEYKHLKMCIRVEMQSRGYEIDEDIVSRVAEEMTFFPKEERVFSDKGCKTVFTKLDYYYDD
The target is the same in assay [18]. Kind of assay: small-molecule binders of mutant TOR1A in lysate, primary screen, cell lysate, small-molecule microarray, COS7 lysate, 635/667 nm fluorescence (AID 1150).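 Also: score pools 667 nm emission and signal to noise measuring lysate protein binding.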 The note with it: COS7 hTOR1A mutant lysate, 635 nm fluorescence, higher = more signal.
Assay [19] deals with Sonic hedgehog protein (Shh). Kind of assay: small-molecule binders of Shh protein, primary screen, biochemical, small-molecule microarray, 635/667 nm fluorescence (AID 1151).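 Also: Shh protein binding to compounds spotted on small-molecule microarray slides; score combines spot fluorescence intensity with signal-to-noise across triplicate slides.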 The note with it: small-molecule microarray binding, 635 nm fluorescence; higher = more signal.

Active and inactive are the calls of the source. Unless noted, no rule for the calls is given here.

Fibroblast growth factor 2 (Homo sapiens), sequence (P09038 whole entry, looked up): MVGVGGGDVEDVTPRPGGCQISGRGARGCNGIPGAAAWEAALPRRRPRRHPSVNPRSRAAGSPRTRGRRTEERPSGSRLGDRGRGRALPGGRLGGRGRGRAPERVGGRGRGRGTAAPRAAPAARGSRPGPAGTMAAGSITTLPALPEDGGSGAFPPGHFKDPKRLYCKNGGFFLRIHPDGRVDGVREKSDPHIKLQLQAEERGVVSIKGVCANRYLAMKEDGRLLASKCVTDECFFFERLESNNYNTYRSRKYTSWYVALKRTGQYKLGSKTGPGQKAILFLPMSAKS
Follistatin (Homo sapiens), sequence (P19883 whole entry, looked up): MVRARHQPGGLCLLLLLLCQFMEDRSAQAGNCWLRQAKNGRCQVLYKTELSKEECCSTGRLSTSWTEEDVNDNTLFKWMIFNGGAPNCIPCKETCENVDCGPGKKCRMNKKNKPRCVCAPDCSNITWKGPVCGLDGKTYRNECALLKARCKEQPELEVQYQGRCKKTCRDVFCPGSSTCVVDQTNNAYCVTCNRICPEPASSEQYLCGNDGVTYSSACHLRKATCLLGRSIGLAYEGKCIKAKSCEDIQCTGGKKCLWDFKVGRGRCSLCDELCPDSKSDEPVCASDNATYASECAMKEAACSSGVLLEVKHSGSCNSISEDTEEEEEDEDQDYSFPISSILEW

As to `COc1ccc(O[C@@H]2[C@H](O)CO[C@H]2C=Cc2ccccc2)cc1`, the composite z-score in [1] was 0.326; in [2], -0.437; in [3], 0.051; in assay [4], 0.173; in assay [5] it was -0.117; in [6] it was 0.117. Besides, the composite z-score in the assay on Lefty1 was -0.208; in [8] it was 0.0385; in [10], -0.0668; in [15] it was -0.06; in assay [16], -0.179; with Torsin-1A (Homo sapiens) [17] it was -0.696. The composite z-score with Torsin-1A (Homo sapiens) [18] is -0.668; in assay [19] it was 0.253. For the same molecule, the z-score in assay [7] was 1.66; in assay [9], -1.69 (inactive); in assay [11], -0.617 (inactive); in assay [12], -1.74 (inactive); in assay [13], 0.284 (inactive); in [14] it was -1.04 (inactive).

Take `COc1ccc(O[C@H]2C=C[C@@H](c3ccccc3)O[C@@H]2CON=C(C)C)cc1`: the composite z-score in [1] was -0.732; in assay [2], -1.11; in assay [3], 0.433; in [4], 0.152; in assay [5] it was 0.234; in assay [6] it was -0.287. Further, the composite z-score is -0.0027 in the assay on Lefty1; 0.938 in assay [8]; -0.0515 in [10]; 0.446 in [15]; -0.004 in [16]; -0.0422 with Torsin-1A (Homo sapiens) [17]. In addition, the composite z-score with Torsin-1A (Homo sapiens) [18] was -0.222; in assay [19], -0.114. Besides, the z-score in [7] was -0.541; in assay [9] it was 0.409 (inactive); in [11], 0.361 (inactive); in [12], -0.385 (inactive); in assay [13], 0.113 (inactive); in assay [14], 0.177 (inactive).

With `CO[C@H]1COC(=O)CC=C[C@H](C)[C@@H](OC)COC(=O)[C@H](C)COC(=O)CC=C[C@@H]1C`, the composite z-score in assay [1] is 0.487; in assay [2], -0.759; in assay [3], -0.309; in assay [4], -0.899; in assay [5], 1.36; in [6], 1.36. Moreover, the composite z-score with Lefty1 is 1.12; in assay [8], -0.844; in assay [10], -0.144; in [15], -0.127; in assay [16] it was -0.208; with Torsin-1A (Homo sapiens) [17], 1.1. In addition, the composite z-score with Torsin-1A (Homo sapiens) [18] stood at 1.01; in assay [19] it was 1.93. Besides, the z-score in [7] was 1.13; in assay [9], -0.913 (inactive); in [11], -0.0417 (inactive); in assay [12] it was -0.165 (inactive); in assay [13], -0.93 (inactive); in assay [14], -0.724 (inactive).

In the case of `CC[C@@H](c1ccccc1)n1c(=O)n2n(c1=O)[C@H]1[C@H](O)[C@@H]3O[C@@H]3C(=O)[C@H]1CC2`, the composite z-score was -0.276 in assay [1]; 0.0346 in [2]; 0.0786 in [3]; -0.0351 in [4]; 0.295 in [5]; 0.319 in [6]. Further, the composite z-score in the assay with Lefty1 is 0.387; in assay [8] it was 0.13; in assay [10] it was -0.0319; in assay [15], 0.092; in assay [16], -0.0762; with Torsin-1A (Homo sapiens) [17], 0.0045. In addition, the figures for the composite z-score (with Torsin-1A (Homo sapiens) [18]; in [19]) were -0.146 and 0.678, respectively. The z-score in [7] was 0.276; in assay [9], -1.23 (inactive); in assay [11], -3.57 (inactive); in assay [12], 0.206 (inactive); in assay [13] it was -1.02 (inactive); in assay [14], 2.92 (inactive).

Turning to `O=C1CCCC=C1C(O)CCCCBr` (stereo not given), the composite z-score in [1] is 3.06; in assay [2], 0.466; in [3], -0.0308; in assay [4] it was 0.798; in assay [5] it was 1.01; in [6], 0.306. For the same molecule, the composite z-score with Lefty1 is 0.564; in assay [8], 1.28; in assay [10], 0.0756; in assay [15], 1.51; in [16], -0.0523; with Torsin-1A (Homo sapiens) [17], 0.201. The values for the composite z-score (in the assay with Torsin-1A (Homo sapiens) [18]; in [19]) were 0.686 and 0.333, respectively. For the same molecule, the z-score is 1.04 in [7]; -1.97 (inactive) in [9]; -3.99 (inactive) in [11]; -0.548 (inactive) in assay [12]; 1.37 (inactive) in assay [13]; 27 (active) in [14].
